Screens: PubChem, National Center for Advancing Translational Sciences (NCATS)
SW480 rerep: induces DNA re-replication in SW480 colon adenocarcinoma cells; SW480 DNA re-replication, Hoechst DNA content imaging, 48 h; Potency, µM (series often up to 46.1 µM), usual class: activators; 1.8% of 340,000 active; further: nearly all actives have a fitted effect of over 55% in size
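First, 250 cells per well were seeded. Next, compound or vehicle (23 nL) was pinned in, plates sat 48 hr at 37 C. Finally Hoechst was added for 40 min before fluorescence scanning.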
MCF10A rerep: inducers of DNA re-replication in MCF 10A breast cells; MCF 10A DNA re-replication, Hoechst nuclear intensity, 48 h; Potency, µM (top dose mostly 46.1 µM), most hits filed as activators; 2.9% of 350,000 active; AID 624296; further: nearly all actives have a fitted effect of over 50% in size
HT1080-NT tox: kills 2HG-producing HT-1080-NT fibrosarcoma cells. 1.6% of 360,000 active. HT-1080-NT fibrosarcoma viability, CellTiter-Glo ATP luminescence, 48 h. Potency, µM (top dose mostly 46.1 µM), most hits filed as cytotoxic;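 further: NT is the 2HG producing partner of a matched IDH1 knockdown line; nearly all actives have a fitted effect of over 55% in size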
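HT-1080-NT fibrosarcoma cells (2HG-overproducing), 750 cells/well in RPMI with 5% FBS, dosed after 2 h and incubated 48 h at 37C. CellTiter-Glo luminescence normalized to DMSO and no-cell wells; concentration-response curves fitted and classed.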
KB-V1 MDR tox: kills drug-selected multidrug resistant KB-V1 cells; KB-V1 MDR cells viability, CellTiter-Glo, 72 h; Potency, µM (doses to about 46.1 µM), hits mostly cytotoxic; 3.4% of 400,000 active; further: nearly all actives have a fitted effect of over 60% in size
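Luminescent ATP read-out (CellTiter-Glo, 10 min) measures survival of drug-selected KB-V1 MDR cells after 72 h, 37 degrees C compound exposure. Medium: phenol-red-free DMEM, 10% FBS. Values from fitted concentration-response curves.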
KB-3-1 cytotox: kills parental KB-3-1 adenocarcinoma cells. KB-3-1 viability, CellTiter-Glo ATP luminescence, 72 h. Potency, µM (highest dose often 46.1 µM), actives largely listed as cytotoxic. 1.4% of 400,000 active; further: nearly all actives have a fitted effect of over 60% in size
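Viability of parental KB-3-1 cells, measured by CellTiter-Glo luminescence, followed a 72 h incubation at 37 °C with pinned compounds in phenol-red-free DMEM containing 10% FBS.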
HT1080 IDH1KD tx: kills HT-1080 cells with IDH1 knockdown. HT-1080 IDH1 knockdown viability, ATP luminescence, 48 h. Potency, µM (doses to about 46.1 µM), actives largely listed as cytotoxic. 2% of 360,000 active. AID 686971
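After a 2 h attachment period, IDH1KD HT-1080 cells took pin-transferred compound for 48 h at 37 °C; ATP-based luminescence after 10 min room-temperature reagent incubation reported viability.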
Hits are given with their value; 0 = inactive; ? = inconclusive; - = not tested or not shown; ! = a repeat was not active; [ ] = another dose, or the depositor's remark. Sampled rows, rich in hits. Any-hit rate of the full collection: about 8%. The call rests on the fitted dose curve; in most records, active means well fitted curve in the direction sought with a large enough effect; inconclusive means small, poorly fitted or top-dose-only effect, or another doubt; inactive means no such curve, though single readings can be large; an effect the other way counts as inactive or inconclusive.

SMILES	SW480 rerep	MCF10A rerep	HT1080-NT tox	KB-V1 MDR tox	KB-3-1 cytotox	HT1080 IDH1KD tx
CCN1C(=O)C(=C2C=C(C)N(Cc3ccco3)C(C)=C2)C(=O)N(CC)C1=S	?	13µM	0	0	0	0
O=C(Oc1ccccc1)c1cccc(COC(=O)c2cnccn2)c1	?	0	0	0	0	0
CC12CCC3C(CC=C4CC(O)CCC43C)C1CC(=CN1CCOCC1)C2=O (stereo unspecified)	0	0	0	0	0	0
Cc1ccccc1NC(=NCCCN1CC1)Nc1ccccc1C	?	21µM	0	0	?	?
CC(C)(C)c1nc(N2CCN(C(=O)c3ccco3)CC2)c2nnn(Cc3ccccc3Cl)c2n1	0	18µM	0	12µM	0	0
NC(=O)c1ccsc1NC(=O)COC(=O)Cc1ccccc1	0	0	0	0	0	0
CC12CCC3C(CC=C4CC(O)CCC43C)C1C/C(=C\c1ccccc1F)C2=O (stereo unspecified)	0	6.5µM	?	0	0	?
FC(F)(F)c1cccc(C2=CCN(CCc3ccc4ccccc4c3)CC2)c1	0	0	-	-	-	-
CCOC(=O)c1c(C)n(Cc2ccccc2)c2ccc(O)cc12	0	?	0	10µM	0	0
CC1(c2ccccc2)CC(C)(C)N2C(=O)C3(C(C#N)=C(N)Oc4cc(O)ccc43)c3cccc1c32 (stereo unspecified)	0	?	?	21µM	0	?
ClCCN(CCCl)c1ccc(C2=NCCc3ccccc32)cc1	0	?	0	?	0	0
COC(=O)[C@@H](Cc1ccccc1)N(Cc1ccccc1)S(=O)(=O)N(Cc1ccccc1)[C@H](Cc1ccccc1)C(=O)OC	0[9.22 µM]	?	0	?	?	0
CCC1(OC(=O)CN)C(=O)OCc2c1cc1n(c2=O)Cc2cc3ccccc3nc2-1 (stereo unspecified)	0	0	1µM	?	?	0.73µM
CC1=C2[C@@H]3OC(=O)[C@@H](C)[C@@H]3CC[C@]2(C)C=CC1=O	0	0	-	-	-	-
Cc1onc(-c2ccccc2)c1C(=O)N[C@@H]1C(=O)N2[C@@H]1SC(C)(C)[C@@H]2C(=O)O	0	0	-	-	-	-
C#CCCC[C@@H]1OC(=O)CNC(=O)C([C@@H](C)CC)NC(=O)[C@@H]2CCCN2C(=O)C([C@@H](C)CC)OC(=O)[C@H](Cc2ccccc2)N(C)C(=O)[C@H](C(C)C)NC(=O)C1(C)C (stereo partly specified)	-	-	?	0	0	?
O=C([O-])c1ccc(-[n+]2c(-c3ccccc3)cc(-c3ccccc3)cc2-c2ccccc2)cc1	0	0	?	0	0	0
ClC=C(Cl)Cl	0	0	-	-	-	-
CCC(=NCc1cc(OC)cc(OC)c1)c1c(O)n(C)c(=O)n(C)c1=O	0	0	0	7.3µM	?	0
Cc1ccc(Cn2cccc(C(=O)Nc3nnc(C)s3)c2=O)cc1	-	-	-	0	?	-
O=C1NC(=O)C2(Cc3ccccc3N3CCCC32)C(=O)N1c1ccc(Cl)cc1 (stereo unspecified)	0	21µM	?	0	?	0
Cc1cc(N2CCN(C(=O)c3ccco3)CC2)n2nc(-c3cccc(Cl)c3)cc2n1	0	?	?	?	?	?
CCC1(O)CCC2C3CCC4=CC(=O)CCC4C3CCC21CC (stereo unspecified)	0	0	0	?	0	0
CCOC(=O)CC(SP(=S)(OC)OC)C(=O)OCC (stereo unspecified)	0	0	-	-	-	-
COc1ccc2c(c1)C(c1ccc(N(CCCl)CCCl)cc1)=NCC2	?	13µM	?	0	0	26µM
SMILES	SW480 rerep	MCF10A rerep	HT1080-NT tox	KB-V1 MDR tox	KB-3-1 cytotox	HT1080 IDH1KD tx
C[C@H]1COC(=O)[C@@H](Cc2ccc(F)cc2)CC/C=C/C[C@H](CC(=O)N(CCO)Cc2ccccc2)C(=O)N1	0	0	0	0	0	0
Nc1c(C(=O)NCc2ccco2)c2nc3ccccc3nc2n1CCN1CCOCC1	5.2µM	16µM	?	?	0	?
CCCCCCC(=O)O[C@H]1CC[C@H]2[C@@H]3CCC4CC(=O)C=C(C)[C@]4(C)[C@H]3CC[C@]12C (stereo partly specified)	?	0	-	-	-	-
C[C@H]1CC[C@@H]2[C@@H](C)[C@H]3[C@H](C[C@H]4[C@@H]5CC=C6CC(O[C@@H]7O[C@H](CO)[C@H](O)[C@H](O[C@@H]8O[C@H](CO)[C@@H](O)[C@H](O)[C@H]8O)[C@H]7O[C@H]7O[C@@H](C)[C@H](O)[C@@H](O)[C@H]7O)CC[C@]6(C)[C@H]5CC[C@]34C)N2C1 (stereo partly specified)	?	0	-	-	-	-
CC(C)[C@@]1(NC(=O)[C@@H]2C[C@@H]3c4cccc5[nH]cc(c45)C[C@H]3N(C)C2)O[C@@]2(O)[C@@H]3CCCN3C(=O)[C@H](Cc3ccccc3)N2C1=O	18µM!	21µM!	0	0	0	0
CCCOP(=O)(OCCC)c1nc(-c2ccccc2)oc1NCc1ccccc1	15µM	?	0	?	0	?
CN1C(=O)N(C)C(=O)C2(Cc3c(nc4ccccn4c3=O)N3CCc4ccccc4C32)C1=O (stereo unspecified)	0	0	0	0	0	0
COc1cc(/C=C/C(=O)c2c(O)n(CCc3ccccc3)c(=O)[nH]c2=O)ccc1O	?	?	?	0	0	12µM
CC1CCN2c3nc4ccccn4c(=O)c3CC3(C(=O)N(C)C(=O)N(C)C3=O)C2C1 (stereo unspecified)	0	0	0	7.3µM	0	0
C=C1C(=O)O[C@@H]2C[C@@H](C)[C@@H]3C=CC(=O)[C@@]3(C)[C@@H](OC(C)=O)[C@H]12	?	1.2µM	6.5µM	15µM	?	4.6µM
Cc1nn(C(C)(C)C)c(C)c1/C=N/OC(=O)Nc1ccc(Cl)cc1	0	?	0	0	0	0
C=C[C@@H]1CN2CC[C@H]1C[C@H]2[C@H](O)c1ccnc2ccccc12	0	0	-	-	-	-
CCCc1cc(-c2n[nH]c(C(=O)OCC)c2-c2cscn2)c(O)cc1O	0	?	0	0	0	?
CCCCCCCCCCCCCCCC[n+]1ccccc1	0	?	12µM	?	5.8µM!	10µM
Oc1c(Cl)c(Cl)c(Cl)c(Cl)c1Cl	0	8.2µM	?	?	0	?
O=C(Nc1c(Cl)cccc1Cl)Oc1cccc2cccnc12	-	-	6.5µM	?	?	3.7µM
CCCCN(C)C(=O)c1oc2ccc(S(=O)(=O)N3CCCCCC3)cc2c1C	0	0	?	2.59µM	0	?
FC(F)(F)c1nc(N2CCN(c3ccccc3)CC2)nc2c1CCCCC2	0	?	0	0	0	0
CCOC(=O)c1c(NC(=O)C(c2ccccc2)c2ccccc2)sc2c1C1CCN2CC1	?	?	0	23µM	?	0
Cc1ccc(NC(=O)C2C3CCCC2C3c2ccccc2)c(C)c1 (stereo unspecified)	0	?	0	0	0	0
CC(C)[C@@]1(NC(=O)[C@@H]2C=C3c4cccc5[nH]cc(c45)C[C@H]3N(C)C2)O[C@@]2(O)[C@@H]3CCCN3C(=O)[C@H](Cc3ccccc3)N2C1=O	?	0	-	-	-	-
COc1ccc(-n2nnnc2C(c2ccccc2OC(F)(F)F)N2CCC3(CC2)C(=O)NCN3c2ccccc2)cc1 (stereo unspecified)	-	-	?	?	?	16µM
O=S(=O)(CCN1CCN(c2ccccn2)CC1)c1ccc(Cl)cc1Cl	0	?	0	0	0	0
CN(C)c1ccc(/C=C/c2cc[n+](C)c3ccccc23)cc1	?	?	?	16µM!	2.9µM!	7.3µM
